According to PubChem BioAssay AID1035475 (Broad Institute, 2014):
Potency and affinity values are given separately. Results filed as inconclusive are left out. The source made the active and inactive calls.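 The calls were made as follows: active = fluorescent signal drops by 40% or more, counted as a hit; inconclusive = no clear call, values can overlap the other calls; inactive = the rest, including any activity in the opposite direction.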

Assay: blockers of FN fibrillogenesis by fibroblasts – AH1F cells, Alexa488-FN fluorescence, cherry-picks, dose response (AID 1035475);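 also: AH1F fibroblasts incorporating labeled fibronectin into their extracellular matrix; 0% = neutral control wells and -100% = wells without labeled fibronectin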
Conditions: Alexa488-fibronectin deposition fluorescence, overnight; series mostly up to 35 µM; activity change, negative = inhibition: at the top concentration

Compound	activity change, negative = inhibition
CO[C@H]1CN(C)C(=O)c2cc(NC(=O)Nc3ccc(C(F)(F)F)cc3)ccc2OC[C@H](C)NC[C@H]1C	15.1% (inactive)
COC(=O)C[C@@H]1CC[C@H]2[C@@H](COc3ccc(NC(=O)Cc4cccs4)cc3C(=O)N2C)O1	29.4% (inactive)
CCCCNC(=O)Nc1nc2ccc(CC)cc2s1	-10.3% (inactive)
C[C@H]1CN([C@@H](C)CO)C(=O)c2cccc(NC(=O)Nc3ccc(C(F)(F)F)cc3)c2O[C@@H]1CN(C)C(=O)Nc1cccc2ccccc12	18.8% (inactive)
O=C(c1cccnc1)N1C[C@@H]2[C@H](c3ccccc31)[C@@H](CO)N2CC1CCCC1	36% (inactive)
O=C(C[C@@H]1C[C@@H]2c3cc(NC(=O)c4ccc5c(c4)OCO5)ccc3O[C@@H]2[C@@H](CO)O1)NCc1ccc(Oc2ccccc2)cc1	-10.1% (inactive)
COC(=O)C[C@H]1CC[C@H]2[C@H](COc3ccc(NC(=O)Cc4cccs4)cc3C(=O)N2C)O1	16.8% (inactive)
Fc1cnc(N2CCN(c3ccccc3)CC2)nc1N1CCN(c2ccccc2)CC1	-16.8% (inactive)
C[C@H](O)C#Cc1ccc2c(c1)O[C@H](CN(C)C)[C@H](C)CN([C@H](C)CO)S2(=O)=O	28.2% (inactive)
C[C@@H]1CN([C@H](C)CO)C(=O)c2cc(-c3ccccc3)cnc2O[C@H]1CN(C)C(=O)c1cccc(F)c1	27.5% (inactive)
COc1cccc(-c2ccc3c(c2)[C@@H]2[C@@H](CCN2S(=O)(=O)c2cccc(OC)c2)[C@@H](CO)N3)c1	-14.6% (inactive)
CCC(C)(C)NC(=O)C(OC(=O)c1ccco1)c1ccccc1OC (stereo not given)	11.6% (inactive)
CO[C@H]1CN(C)C(=O)c2ccc(NC(=O)Nc3ccc(Cl)c(Cl)c3)cc2OC[C@H](C)NC[C@H]1C	-31.4% (inactive)
COc1ccc([N+](=O)[O-])cc1NS(=O)(=O)c1ccc(C(=O)N2CCCC2)cc1	-0.187% (inactive)
Cc1cccc(NC(=O)c2ccc(S(=O)(=O)N3CCCCC3)cc2)n1	-12.8% (inactive)
C[C@@H]1CN([C@@H](C)CO)C(=O)c2cc(NC(=O)CCCN(C)C)ccc2O[C@H]1CN(C)Cc1ccc(-c2ccccc2)cc1	-2.69% (inactive)
COCC(=O)Nc1ccc2c(c1)C(=O)N(C)[C@H]1CC[C@H](CC(=O)NCc3ccccc3Cl)O[C@@H]1CO2	27.3% [at 30 µM] (inactive)
O=C(CSc1nc2ncc(Cl)cc2[nH]1)c1c[nH]c2ccccc12	-35.1% (inactive)

Compound	activity change, negative = inhibition
O=S(=O)(c1ccccc1F)N1CC[C@@H]2[C@H](CO)Nc3ccc(-c4cccc(F)c4)cc3[C@@H]21	21.5% (inactive)
Cc1ccccc1S(=O)(=O)N1CC[C@H]2[C@H](CO)Nc3ccc(-c4ccc(C#N)cc4)cc3[C@H]21	-14.9% (inactive)
O=C(NCCS(=O)(=O)N1CCN(c2ccc(F)cc2)CC1)c1ccc(Br)o1	-2.3% (inactive)
CCCc1cc(C(=O)OC)c(NC(=O)CCC(=O)O)s1	-15.6% (inactive)
CN(C)C(=O)c1ccc(-c2ccc3c(c2)[C@@H]2[C@@H](CCN2C(=O)c2ccc(F)cc2)[C@H](CO)N3C)cc1	38.9% (inactive)
CO[C@@H]1CN(C)C(=O)c2cc(NC(=O)Nc3ccc(Cl)c(Cl)c3)ccc2OC[C@@H](C)NC[C@@H]1C	28.6% (inactive)
N#C[C@@H]1[C@H](c2ccccc2C2=CCCCC2)[C@@H](CO)N1S(=O)(=O)c1ccccc1	59.9% (inactive)
CO[C@H]1CN(C)C(=O)c2cc(NC(C)=O)ccc2OC[C@@H](C)N(C(=O)CN2CCOCC2)C[C@H]1C	43.6% (inactive)
CO[C@H]1CN(C)C(=O)c2ccc(NC(=O)c3ccc(-c4ccccc4)cc3)cc2OC[C@H](C)NC[C@@H]1C	10.2% (inactive)
C[C@@H]1CN([C@H](C)CO)C(=O)c2cc(NC(=O)CCCN(C)C)ccc2O[C@@H]1CN(C)Cc1ccc(-c2ccccc2)cc1	7.33% (inactive)
CN1c2ccc(-c3ccccc3)cc2[C@@H]2[C@@H](CCN2C(=O)CN2CCOCC2)[C@H]1CO	17.3% [at 30 µM] (inactive)
CCc1nc2c(OCCc3cccc(OC)c3)cccn2c1N(C)C(=O)c1ccc(C)cc1	-32.4% (inactive)
COc1cccc(-c2ccc3c(c2)[C@H]2[C@H](CCN2S(=O)(=O)c2cccc(OC)c2)[C@H](CO)N3)c1	3.66% (inactive)
CC(C)(C)[S@@](=O)N1Cc2cc(C(=O)NCc3ccccc3F)nc(-c3cccc(-c4ccncc4)c3)c2[C@H]1CCO	-7.62% (inactive)
CO[C@H]1CN(C)C(=O)c2ccc(NC(=O)c3ccc(-c4ccccc4)cc3)cc2OC[C@H](C)NC[C@H]1C	21.2% (inactive)
C[C@@H]1CN([C@@H](C)CO)C(=O)c2cc(-c3ccccc3)cnc2O[C@H]1CN(C)Cc1ccccc1	22.7% (inactive)
C[C@H](CO)N1C[C@H](C)[C@H](CN(C)Cc2ccccc2)Oc2ncc(-c3ccccc3)cc2C1=O	26.4% (inactive)
